Reference: PubChem BioAssay (NCI)
The panel holds about 83,000 compounds, 20% with a hit somewhere; the sample as a whole holds those more often.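 For each line, cells grew in 96-well plates with the test compound present at a single concentration for 48 hours.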 Values without a mark were called inactive. Active and inactive are the calls of the source. Rule for the calls: active = growth percent below 10; inactive = the rest.

Tests used:
Test in all cases: NCI-60 one-dose screen, 48 h (100 = growth as untreated, 0 = no growth, -100 = all killed)
Conditions in all cases: 10 µM
T-47D breast = test system: T-47D breast
BT-549 breast = test system: BT-549 breast
MDA-MB-435 melanoma = test system: MDA-MB-435 melanoma
SW-620 colon = test system: SW-620 colon
MCF7 breast = test system: MCF7 breast
HCT-116 colon = test system: HCT-116 colon
HCC-2998 colon = test system: HCC-2998 colon
KM12 colon = test system: KM12 colon

## Cc1ccc(S(=O)(=O)Nc2cccc3[nH]c(C(F)(F)F)nc23)cc1
T-47D breast
  growth: 47.2%
BT-549 breast
  growth: 52%
MDA-MB-435 melanoma
  growth: -31.5% (active)
SW-620 colon
  growth: 18.6%
MCF7 breast
  growth: 13.2%
HCT-116 colon
  growth: 23.8%
HCC-2998 colon
  growth: 28.1%
KM12 colon
  growth: 21%

## Cc1cn(C(=O)/C(Cl)=C(/Cl)C(=O)O)c2ccccc12
T-47D breast
  growth: 101%
BT-549 breast
  growth: 111%
MDA-MB-435 melanoma
  growth: 109%
SW-620 colon
  growth: 104%
MCF7 breast
  growth: 108%
HCT-116 colon
  growth: 105%
HCC-2998 colon
  growth: 108%
KM12 colon
  growth: 108%

## COc1cc2ccnc(C=O)c2cc1OC
T-47D breast
  growth: 60.7%
BT-549 breast
  growth: 56.3%
MDA-MB-435 melanoma
  growth: 31.1%
SW-620 colon
  growth: 30.2%
MCF7 breast
  growth: 23.8%
HCT-116 colon
  growth: 9.15% (active)
HCC-2998 colon
  growth: 104%
KM12 colon
  growth: 92.1%

## CCCc1c(CC)c(=N)c2ccccc2n1C
T-47D breast
  growth: 73%
BT-549 breast
  growth: 81.8%
MDA-MB-435 melanoma
  growth: 7.61% (active)
SW-620 colon
  growth: 57.8%
MCF7 breast
  growth: 32%
HCT-116 colon
  growth: 27.7%
HCC-2998 colon
  growth: 15.5%

## NC1CCC(Nc2nc(NCc3ccc(-c4cccs4)nc3)c3ncn(C4CCCC4)c3n2)CC1 (stereo unspecified)
T-47D breast
  growth: -22.9% (active)
BT-549 breast
  growth: -27.4% (active)
MDA-MB-435 melanoma
  growth: -53.2% (active)
SW-620 colon
  growth: 6.7% (active)
MCF7 breast
  growth: -34% (active)
HCT-116 colon
  growth: 0.721% (active)
HCC-2998 colon
  growth: -43.1% (active)
KM12 colon
  growth: 5.58% (active)

## CCC1(C)OC(=O)NC1=O (stereo unspecified)
T-47D breast
  growth: 93.8%
BT-549 breast
  growth: 93.3%
MDA-MB-435 melanoma
  growth: 112%
SW-620 colon
  growth: 110%
MCF7 breast
  growth: 97.7%
HCT-116 colon
  growth: 87.7%
HCC-2998 colon
  growth: 99%
KM12 colon
  growth: 107%

## COc1ccc2c(=O)cc(C(Cl)(Cl)Cl)oc2c1
T-47D breast
  growth: 4.96% (active)
BT-549 breast
  growth: -11.9% (active)
MDA-MB-435 melanoma
  growth: -81% (active)
SW-620 colon
  growth: -2.53% (active)
MCF7 breast
  growth: -9.4% (active)
HCT-116 colon
  growth: 4.23% (active)
HCC-2998 colon
  growth: -30% (active)

## COc1ccc(-c2nc(-c3nc4ccc(OC)cc4[nH]3)c3ccccn23)cc1
T-47D breast
  growth: 36.7%
BT-549 breast
  growth: 77.6%
MDA-MB-435 melanoma
  growth: 81.5%
SW-620 colon
  growth: 93.3%
MCF7 breast
  growth: 69.4%
HCT-116 colon
  growth: 66.4%
HCC-2998 colon
  growth: 86.4%

## O=C(Nc1ccc(OCc2nnc(-c3ccccc3)o2)c(F)c1)Nc1ccc(Cl)c(Cl)c1
T-47D breast
  growth: 33.7%
BT-549 breast
  growth: 79%
MDA-MB-435 melanoma
  growth: 68.8%
SW-620 colon
  growth: 66.3%
MCF7 breast
  growth: 57.7%
HCT-116 colon
  growth: 49.2%
HCC-2998 colon
  growth: 58.5%
KM12 colon
  growth: 34.1%

## CCC(OC(=O)CC(C)C)c1ccccc1 (stereo unspecified)
T-47D breast
  growth: 84.5%
BT-549 breast
  growth: 101%
MDA-MB-435 melanoma
  growth: 104%
SW-620 colon
  growth: 105%
MCF7 breast
  growth: 94.3%
HCT-116 colon
  growth: 107%
HCC-2998 colon
  growth: 101%
KM12 colon
  growth: 107%

## CCN(CC)CC(O)CNc1ccnc2cc(Cl)c(Cl)cc12 (stereo unspecified)
T-47D breast
  growth: 93.1%
BT-549 breast
  growth: 88.9%
MDA-MB-435 melanoma
  growth: 96.8%
SW-620 colon
  growth: 97.3%
MCF7 breast
  growth: 79.5%
HCT-116 colon
  growth: 64.2%
HCC-2998 colon
  growth: 102%
KM12 colon
  growth: 94.2%

## Cc1cc(/C=C2\SC(=Nc3ccccc3)N(C3CCCC3)C2=O)c(C)n1-c1ccc(Cl)cc1
T-47D breast
  growth: -49.3% (active)
BT-549 breast
  growth: -57.6% (active)
MDA-MB-435 melanoma
  growth: -82.4% (active)
SW-620 colon
  growth: -61.6% (active)
MCF7 breast
  growth: -56.5% (active)
HCT-116 colon
  growth: -50.5% (active)
HCC-2998 colon
  growth: -83.8% (active)

## CCCCN(CCCC)c1ccc(C(=NC(C)CCCN(CC)CC)c2ccc(N(C)C)cc2)cc1 (stereo unspecified)
T-47D breast
  growth: -55.8% (active)
BT-549 breast
  growth: -27.2% (active)
MDA-MB-435 melanoma
  growth: -87.5% (active)
SW-620 colon
  growth: -66.7% (active)
MCF7 breast
  growth: -80.9% (active)
HCT-116 colon
  growth: -81.5% (active)
HCC-2998 colon
  growth: -59% (active)
KM12 colon
  growth: -14.3% (active)

## C=CCOc1ccc2c(c1)CC[C@@H]1[C@@H]2CC[C@]2(C)C(=O)/C(=N/O)C[C@@H]12
T-47D breast
  growth: 22.7%
BT-549 breast
  growth: 28.6%
MDA-MB-435 melanoma
  growth: 61.6%
SW-620 colon
  growth: 42.5%
MCF7 breast
  growth: 44.2%
HCT-116 colon
  growth: 12.2%
HCC-2998 colon
  growth: 27%
KM12 colon
  growth: 61.6%

## CCOC(=O)c1cc2c(n1Cc1ccccc1)-c1oncc1CC2
T-47D breast
  growth: 93.8%
BT-549 breast
  growth: 92.7%
MDA-MB-435 melanoma
  growth: -27.4% (active)
SW-620 colon
  growth: 32.9%
MCF7 breast
  growth: 80.3%
HCT-116 colon
  growth: 89%
HCC-2998 colon
  growth: 83.6%
KM12 colon
  growth: 31.4%

## O=c1oc2cc(OS(=O)(=O)C3CC3)ccc2c2c1CCCCCC2
T-47D breast
  growth: 57.6%
BT-549 breast
  growth: 80.1%
MDA-MB-435 melanoma
  growth: 94.8%
SW-620 colon
  growth: 96.5%
MCF7 breast
  growth: 81.6%
HCT-116 colon
  growth: 82.5%
HCC-2998 colon
  growth: 90.8%
KM12 colon
  growth: 77.8%

## Fc1ccc2[nH]c3c(NCCCN4CCOCC4)ncnc3c2c1
T-47D breast
  growth: 54.6%
BT-549 breast
  growth: 96.4%
MDA-MB-435 melanoma
  growth: 88.3%
SW-620 colon
  growth: 69.6%
MCF7 breast
  growth: 84.7%
HCT-116 colon
  growth: 47.4%
HCC-2998 colon
  growth: 75.4%
